According to PubChem BioAssay:
Calls of active or inactive are those of the source.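 The calls were made as follows, unless noted: active = compound that reduces growth-factor-driven endothelial tube area in a mixed cell culture, no cutoff stated; inactive = the rest.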

Assays:
[1] = stimulators of nuclear beta-catenin in C2C12, primary screen, imaging, WNT3A-conditioned medium, mouse C2C12, NPC library (AID 1117326; in the data active = nuclear beta-catenin stimulation mostly above about 4.2%, no sharp cut-off; inactive = mostly below about 10%; also: reference of the scale not given here); conditions: stronger effect = higher value
[2] = stimulators of insulin release from INS-1E, primary screen, cell-based, 5 mM glucose, NPC library (AID 1117329;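 active = compound raises insulin release from rat beta cells at 5 mM glucose, no numeric limit stated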; also: reference of the scale not given here); conditions: rat INS-1E insulin secretion, at 10 µM, stronger effect = higher value
[3] = growth inhibition of GSK3B-pretreated HCT116 cells – cell-based, CellTiter-Glo, 0.2 to 20 µM (AID 1117336;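 active = compounds lowering colon cancer cell viability after pretreatment blocking the GSK3B kinase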); conditions: HCT116 viability after GSK3B inhibitor, at 20 µM, stronger effect = higher value
[4] = inhibition of endothelial tube formation, primary screen, imaging, VEGF stimulated, CD31 staining, tube area, NPC library (AID 1117340); conditions: VEGF-stimulated ADSC/ECFC co-culture, at 10 µM, stronger effect = higher value
[5] = glucagon-like peptide 1 release enhancers, primary assay, NCI-H716 cell line, NPC library (AID 1117341;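 active = compound raises GLP1 secretion from the human gut endocrine cells, with no numeric limit stated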; also: reference of the scale not given here); conditions: NCI-H716 cells, at 10 µM, stronger effect = higher value
[6] = HCT116 colon cancer cell growth inhibition, primary screen, CellTiter-Glo luminescence, NPC library (AID 1117342;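 active = compounds that lower survival of HCT116 colon cancer cells in the luminescence readout, no numeric limit stated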); conditions: at 20 µM (top of the series)
[7] = CellTiter-Glo luminescent readout of SW480 viability loss, NPC library primary (AID 1117343;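 active = compounds that lower viability of the colon cancer cells in the luminescence readout, with no numeric limit stated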); conditions: CellTiter-Glo luminescence; at 20 µM (top of the series)
[8] = decreased DLD-1 cellular survival, CellTiter-Glo luminescent readout, NPC compound collection, primary HTS (AID 1117346;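 active = compounds that lower survival of DLD-1 colon cancer cells in the luminescence readout, no cutoff given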); conditions: DLD-1 viability, CellTiter-Glo luminescence; at 20 µM (top of the series)

CO/N=C(\C(=O)O)c1csc(NC(=O)CCl)n1
2.9%: nuclear beta-catenin stimulation ([1]; stimulation, at 2 µM)
inactive: nuclear beta-catenin stimulation ([1]; at 10 µM) 0.7% | insulin secretion stimulation [2] 1.4% | viability decrease [3] 16.2% | tube area decrease [4] -12.1% | GLP1 secretion stimulation [5] 1.7% | inhibition of viability [6] -2% | viability decrease (inhibition) [7] -1.7% | viability decrease (inhibition) [8] -2.1%

c1ccc(-n2cnnn2)cc1
inactive: nuclear beta-catenin stimulation ([1]; at 10 µM) 0.3% | insulin secretion stimulation [2] 1.9% | viability decrease [3] -7.2% | tube area decrease [4] 23.2% | GLP1 secretion stimulation [5] -5% | inhibition of viability [6] 1.7% | viability decrease (inhibition) [7] 10.4% | viability decrease (inhibition) [8] 1.4%
0.9%: nuclear beta-catenin stimulation ([1]; stimulation, at 2 µM)

CCNC(=O)NCCCOc1cccc(CN2CCCCC2)c1
-1.5%: nuclear beta-catenin stimulation ([1]; stimulation, at 2 µM)
inactive: nuclear beta-catenin stimulation ([1]; at 10 µM) -0.4% | insulin secretion stimulation [2] 4.7% | viability decrease [3] 1.2% | tube area decrease [4] 0.6% | GLP1 secretion stimulation [5] -0.5% | inhibition of viability [6] 5% | viability decrease (inhibition) [7] -19.1% | viability decrease (inhibition) [8] -12.6%

O=C(O)Cn1c(=O)n(Cc2ccc(Br)cc2F)c(=O)c2ccc(Cl)cc21
inactive: nuclear beta-catenin stimulation ([1]; at 10 µM) 1.1% | insulin secretion stimulation [2] 2.4% | viability decrease [3] 4.6% | tube area decrease [4] 21.7% | GLP1 secretion stimulation [5] -1.6% | inhibition of viability [6] 5% | viability decrease (inhibition) [7] -2.1% | viability decrease (inhibition) [8] -18.7%
-0.9%: nuclear beta-catenin stimulation ([1]; stimulation, at 2 µM)

CC(=O)O[C@@H]1C(=O)O[C@@H]2[C@H]1OC(=O)[C@@H]2OC(C)=O
inactive: nuclear beta-catenin stimulation ([1]; at 10 µM) 0.6% | insulin secretion stimulation [2] 2.4% | viability decrease [3] 19.5% | tube area decrease [4] -1% | GLP1 secretion stimulation [5] -3.4% | inhibition of viability [6] 22.9% | viability decrease (inhibition) [7] 18.7% | viability decrease (inhibition) [8] 4.6%
-1.1%: nuclear beta-catenin stimulation ([1]; stimulation, at 2 µM)

CN(C)c1ccc(C(=C2C=CC(=[N+](C)C)C=C2)c2ccccc2)cc1
63.1%: nuclear beta-catenin stimulation ([1]; stimulation, at 2 µM)
active: nuclear beta-catenin stimulation ([1]; at 10 µM) 4.5% | viability decrease [3] 100% | tube area decrease [4] 109% | inhibition of viability [6] 99.7% | viability decrease (inhibition) [7] 102% | viability decrease (inhibition) [8] 102%
inactive: insulin secretion stimulation [2] 0.2% | GLP1 secretion stimulation [5] 0.7%

Cc1nc([N+](=O)[O-])cn1-c1ccc([N+](=O)[O-])cc1
inactive: nuclear beta-catenin stimulation ([1]; at 10 µM) -0.1% | insulin secretion stimulation [2] 2% | viability decrease [3] -6.7% | tube area decrease [4] 3.8% | GLP1 secretion stimulation [5] 3.6% | inhibition of viability [6] 18.2% | viability decrease (inhibition) [7] 10.4% | viability decrease (inhibition) [8] -13.5%
-2.2%: nuclear beta-catenin stimulation ([1]; stimulation, at 2 µM)

Cc1cccc(C)c1NC(=O)c1cc(S(N)(=O)=O)c(Cl)cc1O
inactive: nuclear beta-catenin stimulation ([1]; at 10 µM) -1.8% | insulin secretion stimulation [2] -1.9% | viability decrease [3] -8.6% | tube area decrease [4] -2.4% | GLP1 secretion stimulation [5] -2.3% | inhibition of viability [6] -3.4% | viability decrease (inhibition) [7] 3.4% | viability decrease (inhibition) [8] -5.4%
0.7%: nuclear beta-catenin stimulation ([1]; stimulation, at 2 µM)

CCCCCCCCOc1ccc(C(=O)c2ccccc2)c(O)c1
inactive: nuclear beta-catenin stimulation ([1]; at 10 µM) 1% | insulin secretion stimulation [2] -2.1% | viability decrease [3] -6.85% | tube area decrease [4] -7.2% | GLP1 secretion stimulation [5] 0.4% | inhibition of viability [6] -7.5% | viability decrease (inhibition) [7] -0.5% | viability decrease (inhibition) [8] 6.1%
0.6%: nuclear beta-catenin stimulation ([1]; stimulation, at 2 µM)

O=C(CO)[C@@H](O)[C@H](O)[C@@H](O)CO
-0.9%: nuclear beta-catenin stimulation ([1]; stimulation, at 2 µM)
inactive: nuclear beta-catenin stimulation ([1]; at 10 µM) -1.8% | insulin secretion stimulation [2] 3% | viability decrease [3] -1.5% | tube area decrease [4] -29.2% | GLP1 secretion stimulation [5] -2.6% | inhibition of viability [6] 8.2% | viability decrease (inhibition) [7] 4.9% | viability decrease (inhibition) [8] 3.2%

O=C(O)CCC(=O)O
0.2%: nuclear beta-catenin stimulation ([1]; stimulation, at 2 µM)
inactive: nuclear beta-catenin stimulation ([1]; at 10 µM) 0% | insulin secretion stimulation [2] -1% | viability decrease [3] -5.25% | tube area decrease [4] -24.1% | GLP1 secretion stimulation [5] 1.6% | inhibition of viability [6] -15.8% | viability decrease (inhibition) [7] 10% | viability decrease (inhibition) [8] -6.5%

CCCC(=O)O[C@]1(C(=O)COC(=O)CC)CC[C@H]2[C@@H]3CCC4=CC(=O)CC[C@]4(C)[C@H]3[C@@H](O)C[C@@]21C
inactive: nuclear beta-catenin stimulation ([1]; at 10 µM) -0.4% | insulin secretion stimulation [2] 0.8% | viability decrease [3] -8.8% | tube area decrease [4] -9% | GLP1 secretion stimulation [5] 1.9% | inhibition of viability [6] 6.6% | viability decrease (inhibition) [7] -5.5% | viability decrease (inhibition) [8] -2%
-2.3%: nuclear beta-catenin stimulation ([1]; stimulation, at 2 µM)

COC(=O)c1cc(Cl)ccc1NS(=O)(=O)C(F)(F)F
-1.2%: nuclear beta-catenin stimulation ([1]; stimulation, at 2 µM)
inactive: nuclear beta-catenin stimulation ([1]; at 10 µM) -1.2% | insulin secretion stimulation [2] 1.8% | viability decrease [3] 17.5% | tube area decrease [4] -6.9% | GLP1 secretion stimulation [5] -0.4% | inhibition of viability [6] 8.93% | viability decrease (inhibition) [7] 30.2% | viability decrease (inhibition) [8] -4.9%

CCOc1c(N2CCOCC2)cnn(C)c1=O
4.4%: nuclear beta-catenin stimulation ([1]; stimulation, at 2 µM)
inactive: nuclear beta-catenin stimulation ([1]; at 10 µM) -0.3% | insulin secretion stimulation [2] 1.5% | viability decrease [3] -36.6% | tube area decrease [4] 4.1% | GLP1 secretion stimulation [5] 0.1% | inhibition of viability [6] 11.2% | viability decrease (inhibition) [7] 7.7% | viability decrease (inhibition) [8] -14.1%

CC(=O)Oc1ccc(C(=C2CCCCC2)c2ccc(OC(C)=O)cc2)cc1
inactive: nuclear beta-catenin stimulation ([1]; at 10 µM) 0.2% | insulin secretion stimulation [2] -0.3% | tube area decrease [4] 4.9% | GLP1 secretion stimulation [5] 7.4%
active: viability decrease [3] 109% | inhibition of viability [6] 112% | viability decrease (inhibition) [7] 130% | viability decrease (inhibition) [8] 102%
1.4%: nuclear beta-catenin stimulation ([1]; stimulation, at 2 µM)

Cn1c(=O)c2[nH]c(Br)nc2n(C)c1=O
2%: nuclear beta-catenin stimulation ([1]; stimulation, at 2 µM)
inactive: nuclear beta-catenin stimulation ([1]; at 10 µM) 0.6% | insulin secretion stimulation [2] 0.9% | viability decrease [3] 2.55% | tube area decrease [4] 10.2% | GLP1 secretion stimulation [5] 1.1% | inhibition of viability [6] -3.7% | viability decrease (inhibition) [7] -17.4% | viability decrease (inhibition) [8] -0.15%
